{
  "source": "PubChem BioAssay (EPA / NIEHS)",
  "note": "Active and inactive are the calls of the source. The calls were made as follows: active = hit-call score of the fitted dose curve at least 0.9, where 1 is the maximum; inactive = score below 0.9.",
  "data": [
    {"target": "Cytochrome P450 2C18 (Homo sapiens) (UniProt P33260)", "sequence (P33260 whole entry, looked up)": "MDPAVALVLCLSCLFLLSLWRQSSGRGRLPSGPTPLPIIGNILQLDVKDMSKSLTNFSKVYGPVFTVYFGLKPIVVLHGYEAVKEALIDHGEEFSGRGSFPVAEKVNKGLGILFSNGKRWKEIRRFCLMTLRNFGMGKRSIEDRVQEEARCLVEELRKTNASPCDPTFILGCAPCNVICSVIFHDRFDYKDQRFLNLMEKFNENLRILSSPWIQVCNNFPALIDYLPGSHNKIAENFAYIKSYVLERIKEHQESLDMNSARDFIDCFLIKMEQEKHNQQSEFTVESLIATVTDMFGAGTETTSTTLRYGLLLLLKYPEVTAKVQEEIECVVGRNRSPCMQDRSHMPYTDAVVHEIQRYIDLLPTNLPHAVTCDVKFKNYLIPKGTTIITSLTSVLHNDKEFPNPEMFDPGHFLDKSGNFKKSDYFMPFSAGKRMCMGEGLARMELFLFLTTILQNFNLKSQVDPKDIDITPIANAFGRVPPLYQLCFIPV", "test": "NVS_ADME_hCYP2C18: NovaScreen (NVS) CYP450-related Enzyme Activity (ADME) Assay for human CYP2C18 (AID 2283103)", "procedure": "NVS_ADME_hCYP2C18 is a biochemical, single-readout assay that uses extracted gene-proteins in a cell-free assay. Measurements were taken 0.5 hour after chemical dosing in a 96-well plate.NVS_ADME_hCYP2C18 is one of one assay component(s) measured or calculated from the NVS_ADME_hCYP2C18 assay. It is designed to make measurements of enzyme activity, a form of enzyme reporter, as detected with fluorescence intensity signals by Fluorescence technology.Data from the assay component NVS_ADME_hCYP2C18 was analyzed into 1 assay endpoint. This assay endpoint, NVS_ADME_hCYP2C18, was analyzed in the positive analysis fitting direction relative to Acetonitrile as the negative control and baseline of activity. Using a type of enzyme reporter, loss-of-signal activity can be used to understand changes in the enzymatic activity as they relate to the gene CYP2C18. Furthermore, this assay endpoint can be referred to as a primary readout, because this assay has produced multiple assay endpoints where this one serves a enzymatic activity function. To generalize the intended target to other relatable targets, this assay endpoint is annotated to the cyp intended target family, where the subfamily is xenobiotic metabolism.\nBinding assays used specific radioligands (tritiated, iodinated) with non-radioactive competitive displacement ligands in agonist or antagonist protocols (as indicated) and various reference compounds and inhibitors to titrate specific binding to receptors and transporters. Most enzyme assays (CYPs, kinases, phosphatases, proteases, HDACs) used recombinant protein and specific substrates (fluorescence mostly, some colorimetric and radioactive) and inhibitors, followed by a biochemical separation of substrate and product. All assays for the biochemical HTS were initially run in duplicate at a single concentration (10 uM for CYP450 assays and 25 uM for all others). Assay-chemical combinations meeting a pre-defined threshold (e.g., 30% inhibition and other criteria defined below) were then run in singleton concentration-response format with maximum concentration of 20 uM for CYPs and 50 uM for all others. Each assay was run with positive and negative controls, and concurrent controls on every plate. The follow-up (secondary) screen tested active chemical-pairs in concentration series, as well as a few additional assays not tested in the primary screen, some selected negative inactives, and several cases re-run in the concentration series for confirmatory purposes.", "values": [
      {"molecule": "CC(C)NC(=O)N1CC(=O)N(c2cc(Cl)cc(Cl)c2)C1=O", "outcome": "inactive"},
      {"molecule": "CC1(C)CCC(=Cc2ccc(Cl)cc2)C1(O)Cn1cncn1", "note": "(configuration not stated)", "AC50": "2.03 µM (active)"},
      {"molecule": "COc1ccc(-c2ccccc2)cc1NNC(=O)OC(C)C", "AC50": "0.684 µM (active)"},
      {"molecule": "COC(=O)c1c(C(F)F)nc(C(F)(F)F)c(C2=NCCS2)c1CC(C)C", "AC50": "1.88 µM (active)"},
      {"molecule": "CCOc1cc(C(C)(C)C)ccc1C1COC(c2c(F)cccc2F)=N1", "note": "(configuration not stated)", "outcome": "inactive"},
      {"molecule": "COP(=S)(OC)SCn1nnc2ccccc2c1=O", "AC50": "1.93 µM (active)"},
      {"molecule": "CC(C)Oc1cccc(NC(=O)c2ccccc2C(F)(F)F)c1", "AC50": "2.66 µM (active)"},
      {"molecule": "CC(C)N1C(=O)N(c2ccccc2)CSC1=NC(C)(C)C", "AC50": "8.79 µM (active)"},
      {"molecule": "CCCCOCN(C(=O)CCl)c1c(CC)cccc1CC", "AC50": "6.71 µM (active)"},
      {"molecule": "CCN(CC)C(=O)C(C)Oc1cccc2ccccc12", "note": "(configuration not stated)", "AC50": "10.8 µM (active)"},
      {"molecule": "CC(C)(C)C(=O)C(Oc1ccc(Cl)cc1)n1cncn1", "note": "(configuration not stated)", "AC50": "8.28 µM (active)"},
      {"molecule": "CCNP(=S)(OC)O/C(C)=C/C(=O)OC(C)C", "note": "(configuration not stated)", "AC50": "2.63 µM (active)"},
      {"molecule": "CCOP(=O)(OCC)Oc1nc(Cl)c(Cl)cc1Cl", "AC50": "6.11 µM (active)"},
      {"molecule": "CCCCC(C#N)(Cn1cncn1)c1ccc(Cl)cc1", "note": "(configuration not stated)", "AC50": "2.25 µM (active)"},
      {"molecule": "CO/N=C(/C1=NOCCO1)c1ccccc1Oc1ncnc(Oc2ccccc2Cl)c1F", "AC50": "0.933 µM (active)"},
      {"molecule": "COP(=S)(OC)Oc1ccc([N+](=O)[O-])c(C)c1", "AC50": "2.31 µM (active)"},
      {"molecule": "CCCCC(O)(Cn1cncn1)c1ccc(Cl)cc1Cl", "note": "(configuration not stated)", "AC50": "1.59 µM (active)"}
    ]}
  ]
}
